# Source: PubChem BioAssay
# This is a sample that favours compounds with a hit; in the whole collection about 0.98% have one here.
# EBV gp42 inh = EBV gp42 inhibition; Q1HVG2; Fluorescence polarization binding assay, mP read-out; inhibition, % (tested at 21.74 µM); 0.42% of 220,000 active; in the data active = inhibition above about 50%
# E coli Lon inh = inhibitors of E. coli Lon protease; purified E. coli Lon protease, fluorescence polarization; inhibition, % at 7.94 µM; 0.42% of 360,000 active; in the data active = inhibition above about 13%, passing the limit was not always enough;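 note: 0% = enzyme with probe and DMSO and 100% = no enzyme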
# Target sequence (P0A9M0 whole entry, looked up): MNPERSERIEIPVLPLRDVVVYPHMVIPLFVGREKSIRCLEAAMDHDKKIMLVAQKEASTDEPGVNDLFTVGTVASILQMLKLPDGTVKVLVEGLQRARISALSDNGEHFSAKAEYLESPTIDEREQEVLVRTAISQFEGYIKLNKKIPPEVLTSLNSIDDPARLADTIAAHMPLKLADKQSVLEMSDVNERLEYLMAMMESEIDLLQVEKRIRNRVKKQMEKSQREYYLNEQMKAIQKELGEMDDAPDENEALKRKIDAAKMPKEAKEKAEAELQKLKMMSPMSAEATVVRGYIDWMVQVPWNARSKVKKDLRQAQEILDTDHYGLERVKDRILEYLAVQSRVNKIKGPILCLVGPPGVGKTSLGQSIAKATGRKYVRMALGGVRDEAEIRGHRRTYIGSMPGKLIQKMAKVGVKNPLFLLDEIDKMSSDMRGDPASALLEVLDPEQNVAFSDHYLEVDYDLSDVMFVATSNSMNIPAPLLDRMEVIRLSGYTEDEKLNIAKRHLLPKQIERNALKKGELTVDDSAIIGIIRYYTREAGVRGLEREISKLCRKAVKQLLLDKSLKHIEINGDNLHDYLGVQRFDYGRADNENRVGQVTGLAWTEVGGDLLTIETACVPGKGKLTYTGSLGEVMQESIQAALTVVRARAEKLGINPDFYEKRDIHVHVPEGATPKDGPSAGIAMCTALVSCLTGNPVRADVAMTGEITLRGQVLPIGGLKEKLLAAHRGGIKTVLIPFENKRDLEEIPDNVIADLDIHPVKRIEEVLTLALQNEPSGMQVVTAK
# RTF Ca sens act = cardiac RTF calcium sensitization | P19429+P45379 | IANBD-labeled TnC RTF fluorescence at EC20 calcium; 0% EC20 calcium, 100% full calcium | activation, % at 7.2 µM | 0.24% of 340,000 active | AID 493008;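 active = activation above the mean over all tested compounds plus 3 SD, cut at about 30% in these data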;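 note: rise in fluorescence read as greater calcium sensitivity of cardiac thin filaments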
# RTF Ca sens inh = cardiac RTF calcium desensitization. P19429+P45379. IANBD-labeled cardiac RTF, Ca2+ fluorescence. inhibition, % at 7.15 µM. 0.12% of 340,000 active. AID 493244;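 active = inhibition above the mean inhibition of all tested compounds plus 3 SD, cut at about 17% in these data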;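 note: assay run at fixed EC70 calcium of 1.6 mM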
# C-LANA FP = KSHV C-LANA DNA binding inhibition; MBP-C-LANA/FAM-LBS DNA binding, fluorescence polarization; inhibition, % at 9 µM; 0.078% of 340,000 active; AID 504423;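 active = highest replicate inhibition at or above 60% at 9 µM, even if other replicates fall short; inactive = all replicates below 60% inhibition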;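 note: 0% = neutral control wells and 100% = 4 µM acridine orange control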
# Keap1-Nrf2 PPI = Keap1-Nrf2 (human) interaction inhibition; Q14145; Keap1 Kelch-Nrf2 peptide fluorescence polarization, 1536-well; inhibition, % at 9.4 µM; 0.15% of 340,000 active; AID 504523; in the data active = inhibition above about 12%; inconclusive = no clear call, values can overlap the other calls; inactive = below about 7.3%;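 note: human Keap1 Kelch domain with fluorescein labeled Nrf2 9mer peptide probe; 0% = neutral control wells and 100% = peptide positive control; higher means more block of Keap1 binding to Nrf2 peptide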
# * marks the source's active call; other numbers are inactive results; i = inactive; ? = inconclusive; nt = no result shown.
SMILES,EBV gp42 inh,E coli Lon inh,RTF Ca sens act,RTF Ca sens inh,C-LANA FP,Keap1-Nrf2 PPI
COc1ccc(/C=c2\s/c(=C/C(=O)c3ccc(C)cc3)[nH]c2=O)c(OC)c1,11.9,i,99.1*,-166.1,0.5,2.0
C[C@@H]1CN(S(=O)(=O)C(C)(C)C)[C@H](CCO)/C1=C\c1ccccc1,nt,7.9,-7.3,-5.4,-2.6,1.7
Cc1ccc(NC(=O)C(=O)Nc2ccc(C)cn2)nc1,-11.0,6.2,4.4,-14.0,-0.8,-4.6
COc1ccc(OCCN2CCC(C(=O)NC(c3ccc(OC)cc3)c3ccccn3)CC2)cc1 (configuration not stated),nt,-2.2,nt,nt,nt,nt
Oc1sc(C=Nc2ccccc2)c2ccccc12,-8.2,-169.9,75.3*,-110.9,2.2,-11.8
O=C(O)c1ccccc1-c1ccc(/C=C/c2cc(C(F)(F)F)[nH]c(=O)n2)o1,-15.0,-140.7,727.4*,i,7.6,-234.3
O=C(NCCCO)Nc1ccc2nc(-c3ccco3)c(-c3ccco3)nc2c1,66.9*,nt,nt,nt,nt,nt
O=C(O)CSc1nc2sc3c(c2c(=O)n1-c1ccccc1)CCC3,-12.5,-9.8,2.2,-7.7,-0.6,-6.4
CC1=[N+](C)N(c2ccccc2)C(=O)C1N=C/C=C/c1ccccc1 (configuration not stated),-8.8,0.4,-6.5,-1.0,70.5*,-5.1
Cc1cc(C)n(CC(=O)NNC(=O)CC(C)c2ccccc2)n1 (configuration not stated),nt,1.2,0.6,-3.2,73.3*,0.8
CN(C)S(=O)(=O)c1ccc2c(c1)/C(=C/c1cc3c([nH]1)CCCC3)C(=O)N2,nt,-240.5,61.2*,-58.8,-2.8,-11.4
CCOC(=O)CN1C=C(c2ccc3ccccc3n2)C(C[N+](=O)[O-])c2ccccc21 (configuration not stated),14.7,115.4*,35.9*,-60.7,8.5,5.7
CC(=O)Nc1ccc(C(=O)Nc2ccc(S(=O)(=O)N3CCCCC3)cc2)cc1,nt,-1.5,-7.0,-4.1,-1.2,-3.3
CC(C)(C)NC(=O)c1sccc1C(=O)O,99.9*,-1.9,5.9,0.7,0.2,-3.0
Cc1ccc(C)n1-c1cc(S(=O)(=O)N2CCOCC2)ccc1N1CCCC1,95.5*,-2.7,1.1,-10.9,1.0,4.0
O=C(c1ccc[nH]1)N1O[C@@H]2C=C[C@H]1C2,nt,-0.5,-0.4,-5.9,0.4,-2.6
CCOC(=O)c1oc2cc(OCC(=O)OC)ccc2c(=O)c1-c1ccc(OC)c(OC)c1,51.2*,-7.3,6.3,-8.1,2.5,-0.3
O=C(NCc1ccc(Cl)cc1)C1CCN(c2cnccn2)CC1,2.3,12.0,30.2*,-12.5,-0.3,1.2
O=C1/C(=C/c2ccco2)SC(=S)N1c1cccnc1,48.6,4.2,-10.8,9.0,72.1*,3.1
O=C(CN1C(=O)c2ccccc2C1=O)NCC(=O)Nc1ccccc1,nt,0.3,-7.3,4.8,-1.4,-0.2
COc1cc(C(O)c2nc(-c3cccc4cccnc34)cs2)ccc1F (configuration not stated),nt,8.7,nt,nt,nt,nt
Cc1nc2ccccc2c(=O)n1CCc1ccccc1,nt,4.6,-3.5,-7.0,-1.6,-1.5
COc1ccc(CC(=O)Nc2ccncc2Cl)cc1,nt,-2.2,-3.0,2.4,-0.2,-1.6
COc1ccccc1CNC(=O)CN1C(=O)c2cccc(N)c2C1=O,nt,-1.6,9.2,-25.2,2.2,2.2
COc1cccc(NS(=O)(=O)c2ccc3c(c2)C2C=CCC2C(c2ccc(C(=O)O)cc2)N3)c1 (configuration not stated),16.3,4.7,-22.4,11.3,103.6*,6.7
SMILES,EBV gp42 inh,E coli Lon inh,RTF Ca sens act,RTF Ca sens inh,C-LANA FP,Keap1-Nrf2 PPI
CSc1nc(N(C)CCO)c2sc3nc(-c4ccco4)c4c(c3c2n1)CCC4,87.0*,2.5,-1.1,-1.8,-2.2,-2.6
CC(=O)NC(CC(C)C)C(=O)O (configuration not stated),nt,-4.7,1.5,1.4,-0.4,-1.7
CCNC(=O)C1(C)CCCN1C(=O)c1ccc(C#N)cc1 (configuration not stated),nt,-4.6,nt,nt,nt,nt
O=c1c(CO)cc(CO)cc(CO)c1O,-14.2,7.5,0.6,-17.3,3.2,-7.0
CCc1nc2ccc(C(=O)NCCc3ccc(OC)c(OC)c3)cc2nc1CC,nt,-0.4,-3.6,-2.9,0.8,-3.9
CC1=CC2=C(OC1N(C)C)c1cccc3cccc(c13)C2=O (configuration not stated),49.1,64.1*,6.6,-16.7,3.4,0.9
Cc1c(N2C(=O)/C(=C/c3ccc(N(C)C)cc3)N(C)C2=S)c(=O)n(-c2ccccc2)n1C,nt,-282.3,13.8,-21.7,-8.9,-37.7
CCn1c(CSc2n[nH]c(N)n2)nc2cc(C(=O)O)ccc21,64.0*,3.9,0.6,-3.9,2.3,-2.8
COc1cc(/C=C/C(=O)OCC(=O)NC(=O)NC(C)C)ccc1OCC#N,9.1,-0.4,-1.6,-6.8,0.4,1.6
Cc1ccc(C)c(N2CCN(C(=O)CN3C(=S)NC(C)(C)CC3C)CC2)c1 (configuration not stated),3.9,5.2,30.6*,5.8,-0.2,-6.4
Cc1nn(-c2ccccc2)c(Cl)c1/C=N/Nc1ccc(S(=O)(=O)Nc2ccccc2C(=O)O)cc1[N+](=O)[O-],73.0*,-5.4,-1.3,11.2,11.0,2.6
Cc1cccc(S(=O)(=O)C(C#N)c2nc3ccccc3nc2N2CCCC2)c1 (configuration not stated),91.6*,-8.1,6.1,-12.8,2.1,1.5
C=C1c2cc(OC)ccc2NC(=O)N1CC,51.7*,-1.5,2.8,-3.9,1.1,-2.2
Cc1ccc(C)c(S(=O)(=O)C(C#N)c2nc3ccccc3nc2N2CCCC2)c1 (configuration not stated),110.3*,-14.9,7.0,-7.0,0.0,2.9
CC(=O)Nc1ccccc1-c1cccc2nccn12,nt,5.9,nt,nt,nt,nt
COc1ccc2nc(C)cc(Nc3ccc(C)cc3)c2c1,nt,-4.9,5.9,-4.8,-2.1,-0.8
NC(=O)C1CCN(c2nc(-c3cccnc3)cs2)CC1,nt,-5.5,1.2,-9.0,18.4,12.8*
O=[N+]([O-])c1ccc(Sc2cccc[n+]2[O-])c2nonc12,-9.9,-34.2,5.5,-6.2,19.1,19.6*
CC1(C(=O)NS(=O)(=O)c2ccccc2Cl)CCN1C(=O)C1CCCCC1 (configuration not stated),nt,-9.4,nt,nt,nt,nt
Cc1ccc(S(=O)(=O)NC(=O)C2(C)CCN2C(=O)Cc2cc(F)ccc2F)nc1 (configuration not stated),nt,0.5,nt,nt,nt,nt
Cc1cc(NC(=O)CON=C(N)CC(=O)Nc2ccccc2Cl)ccc1Br,nt,1.3,-3.1,-5.0,0.1,-4.7
O=C1c2ccccc2/C(=C\C#Cc2ccccn2)N1c1ccccc1,nt,-26.7,5.8,-10.2,-0.6,1.5
